Measurements: article PMC7862700, “An all-to-all approach to the identification of sequence-specific readers for epigenetic DNA modifications on cytosine”

Tests used:
Test in all cases: DAPPL (digital affinity profiling via proximity ligation, sequencing); 10 mM Tris-HCl pH 7.5, 50 mM NaCl, 1 mM DTT, 4% glycerol, room temperature, 30 min; GST-TFs on glutathione beads, 16-mer random dsDNA library, 0.1% formaldehyde crosslink after washing; high values mean tight binding
Details in all cases: protein: recombinant; tags: N-terminal GST; dsDNA, one strand shown
ERF = target: T1, ERF (Homo sapiens, UniProt P50548 1-548)
T1 sequence: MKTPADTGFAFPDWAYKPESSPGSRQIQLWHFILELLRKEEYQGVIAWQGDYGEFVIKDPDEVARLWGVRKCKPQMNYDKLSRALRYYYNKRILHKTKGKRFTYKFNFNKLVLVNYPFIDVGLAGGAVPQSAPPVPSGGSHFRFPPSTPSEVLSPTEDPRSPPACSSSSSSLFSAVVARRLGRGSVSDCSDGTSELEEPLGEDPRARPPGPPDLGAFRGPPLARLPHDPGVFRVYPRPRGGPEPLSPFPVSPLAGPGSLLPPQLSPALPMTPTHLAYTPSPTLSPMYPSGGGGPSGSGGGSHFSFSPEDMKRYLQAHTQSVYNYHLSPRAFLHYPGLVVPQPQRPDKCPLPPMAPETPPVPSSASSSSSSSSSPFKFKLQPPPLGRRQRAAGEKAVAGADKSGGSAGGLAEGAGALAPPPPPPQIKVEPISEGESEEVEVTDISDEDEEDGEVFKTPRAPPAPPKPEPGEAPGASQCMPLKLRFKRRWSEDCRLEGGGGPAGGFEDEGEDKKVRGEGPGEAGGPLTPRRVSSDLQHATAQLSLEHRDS
Method in brief: (§1)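 Binding signal is defined as a hexamer's read frequency for one factor over its frequency for the tag-only sample. To obtain reads, GST-fused human transcription factors were expressed in yeast, captured on glutathione beads, barcoded with DNA and pooled with that sample. Pools met 200 nmole of a 16-mer random double-stranded DNA library in Tris/NaCl/DTT/glycerol buffer for 30 min at room temperature before washing, 0.1% formaldehyde crosslinking, proximity ligation (BsaI/T4 ligase, 1 h, 37 °C), PCR and Illumina NextSeq500 sequencing.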

ETV3L = target: T2, ETV3L (Homo sapiens, UniProt Q6ZN32 1-361)
T2 sequence: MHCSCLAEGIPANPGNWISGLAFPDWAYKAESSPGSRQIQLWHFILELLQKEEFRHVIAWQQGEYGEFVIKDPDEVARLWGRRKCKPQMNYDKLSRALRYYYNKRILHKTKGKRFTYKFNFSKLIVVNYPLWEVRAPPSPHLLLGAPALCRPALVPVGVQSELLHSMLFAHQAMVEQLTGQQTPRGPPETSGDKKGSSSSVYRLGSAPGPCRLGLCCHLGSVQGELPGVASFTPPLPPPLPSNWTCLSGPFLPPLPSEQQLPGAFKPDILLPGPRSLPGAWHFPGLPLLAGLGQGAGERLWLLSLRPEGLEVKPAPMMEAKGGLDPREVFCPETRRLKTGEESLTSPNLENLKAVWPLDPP
Method in brief: as §1

ETS2 = target: T3, ETS2 (Homo sapiens, UniProt P15036 1-469)
T3 sequence: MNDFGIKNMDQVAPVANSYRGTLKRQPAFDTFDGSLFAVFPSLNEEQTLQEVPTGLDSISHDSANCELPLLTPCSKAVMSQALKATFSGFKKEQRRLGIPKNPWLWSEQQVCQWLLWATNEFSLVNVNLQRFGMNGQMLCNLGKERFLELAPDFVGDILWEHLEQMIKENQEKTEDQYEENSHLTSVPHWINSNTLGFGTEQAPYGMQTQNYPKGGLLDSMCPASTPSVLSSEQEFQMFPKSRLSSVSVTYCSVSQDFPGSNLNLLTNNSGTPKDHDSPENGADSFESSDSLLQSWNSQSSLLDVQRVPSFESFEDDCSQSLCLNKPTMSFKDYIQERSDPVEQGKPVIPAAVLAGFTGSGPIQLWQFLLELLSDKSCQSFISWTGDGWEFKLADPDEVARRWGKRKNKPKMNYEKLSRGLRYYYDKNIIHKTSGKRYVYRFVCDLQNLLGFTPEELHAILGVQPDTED
Method in brief: as §1

SPDEF = target: T4, SPDEF (Homo sapiens, UniProt O95238 1-335)
T4 sequence: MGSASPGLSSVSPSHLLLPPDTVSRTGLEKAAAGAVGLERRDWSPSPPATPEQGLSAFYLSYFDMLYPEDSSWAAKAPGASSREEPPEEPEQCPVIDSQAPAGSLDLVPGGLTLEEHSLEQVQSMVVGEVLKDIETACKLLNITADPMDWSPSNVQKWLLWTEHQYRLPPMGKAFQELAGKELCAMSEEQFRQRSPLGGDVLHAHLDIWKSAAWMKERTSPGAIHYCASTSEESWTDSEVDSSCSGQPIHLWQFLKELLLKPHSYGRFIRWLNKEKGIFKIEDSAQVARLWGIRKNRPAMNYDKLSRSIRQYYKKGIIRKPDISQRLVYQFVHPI
Method in brief: as §1

ETV7 = target: T5, ETV7 (Homo sapiens, UniProt Q9Y603 1-341)
T5 sequence: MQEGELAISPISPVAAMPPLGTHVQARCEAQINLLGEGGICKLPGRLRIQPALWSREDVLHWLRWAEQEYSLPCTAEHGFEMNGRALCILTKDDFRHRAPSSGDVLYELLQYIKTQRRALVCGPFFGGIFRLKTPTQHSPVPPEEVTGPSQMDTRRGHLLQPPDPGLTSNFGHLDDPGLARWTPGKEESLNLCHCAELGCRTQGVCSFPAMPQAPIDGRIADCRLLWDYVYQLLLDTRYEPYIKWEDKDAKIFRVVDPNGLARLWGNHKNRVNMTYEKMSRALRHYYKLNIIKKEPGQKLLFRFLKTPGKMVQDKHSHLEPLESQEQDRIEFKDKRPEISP
Method in brief: as §1

ELF5 = target: T6, ELF5 (Homo sapiens, UniProt Q9UKW6-2 1-255)
T6 sequence: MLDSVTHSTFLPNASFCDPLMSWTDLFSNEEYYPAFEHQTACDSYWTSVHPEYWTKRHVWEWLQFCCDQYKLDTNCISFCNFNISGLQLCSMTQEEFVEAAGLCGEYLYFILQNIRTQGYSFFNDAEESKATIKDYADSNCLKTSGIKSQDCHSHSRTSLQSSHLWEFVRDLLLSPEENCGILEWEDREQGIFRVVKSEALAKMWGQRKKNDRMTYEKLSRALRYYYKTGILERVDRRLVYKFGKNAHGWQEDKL
Method in brief: as §1

ETV3 = target: T7, ETV3 (Homo sapiens, UniProt P41162-2 1-143)
T7 sequence: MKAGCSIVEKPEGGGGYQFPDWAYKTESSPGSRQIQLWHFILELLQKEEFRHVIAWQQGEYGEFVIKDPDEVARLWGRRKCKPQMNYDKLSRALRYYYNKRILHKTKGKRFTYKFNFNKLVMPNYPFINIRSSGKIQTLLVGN
Method in brief: as §1

ETV6 = ETV6 (Homo sapiens, UniProt P41212 1-452)
Method in brief: as §1

Sequence of ETV6 (P41212 whole entry): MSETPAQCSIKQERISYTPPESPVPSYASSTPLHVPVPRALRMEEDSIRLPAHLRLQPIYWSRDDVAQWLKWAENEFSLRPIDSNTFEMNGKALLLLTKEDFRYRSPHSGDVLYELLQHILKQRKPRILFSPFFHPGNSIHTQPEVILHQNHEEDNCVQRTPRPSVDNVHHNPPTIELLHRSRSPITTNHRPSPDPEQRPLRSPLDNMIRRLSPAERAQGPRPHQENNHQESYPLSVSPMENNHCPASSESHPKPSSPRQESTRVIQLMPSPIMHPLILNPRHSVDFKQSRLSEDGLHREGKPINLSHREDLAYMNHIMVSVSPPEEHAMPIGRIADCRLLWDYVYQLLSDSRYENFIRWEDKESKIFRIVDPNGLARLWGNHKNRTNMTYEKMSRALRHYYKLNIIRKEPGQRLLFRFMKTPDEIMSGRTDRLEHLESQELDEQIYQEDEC

| Sequence | binding signal (ERF) | binding signal (ETV3L) | binding signal (ETS2) | binding signal (SPDEF) | binding signal (ETV7) | binding signal (ELF5) | binding signal (ETV3) | binding signal (ETV6) |
| --- | --- | --- | --- | --- | --- | --- | --- | --- |
| CGCCTC | 1.37 fold enrichment (6-mer frequency, TF over GST control) | 1.49 fold enrichment (6-mer frequency, TF over GST control) | 1.27 fold enrichment (6-mer frequency, TF over GST control) | 1.39 fold enrichment (6-mer frequency, TF over GST control) | 1.26 fold enrichment (6-mer frequency, TF over GST control) | 1.43 fold enrichment (6-mer frequency, TF over GST control) | 1.37 fold enrichment (6-mer frequency, TF over GST control) | 1.42 fold enrichment (6-mer frequency, TF over GST control) |
| CCTTCA | 1.42 fold enrichment (6-mer frequency, TF over GST control) | 1.21 fold enrichment (6-mer frequency, TF over GST control) | 1.38 fold enrichment (6-mer frequency, TF over GST control) | 1.48 fold enrichment (6-mer frequency, TF over GST control) | 1.26 fold enrichment (6-mer frequency, TF over GST control) | 1.56 fold enrichment (6-mer frequency, TF over GST control) | 1.46 fold enrichment (6-mer frequency, TF over GST control) | 1.5 fold enrichment (6-mer frequency, TF over GST control) |
| TGACTC | 1.21 fold enrichment (6-mer frequency, TF over GST control) | 1.21 fold enrichment (6-mer frequency, TF over GST control) | 1.38 fold enrichment (6-mer frequency, TF over GST control) | 1.27 fold enrichment (6-mer frequency, TF over GST control) | 1.41 fold enrichment (6-mer frequency, TF over GST control) | 1.28 fold enrichment (6-mer frequency, TF over GST control) | 1.32 fold enrichment (6-mer frequency, TF over GST control) | 1.28 fold enrichment (6-mer frequency, TF over GST control) |
| CCCACC | 1.16 fold enrichment (6-mer frequency, TF over GST control) | 1.05 fold enrichment (6-mer frequency, TF over GST control) | 1.02 fold enrichment (6-mer frequency, TF over GST control) | 1.12 fold enrichment (6-mer frequency, TF over GST control) | 1.08 fold enrichment (6-mer frequency, TF over GST control) | 1.15 fold enrichment (6-mer frequency, TF over GST control) | 1.06 fold enrichment (6-mer frequency, TF over GST control) | 1.12 fold enrichment (6-mer frequency, TF over GST control) |
| TGACAT | 1.21 fold enrichment (6-mer frequency, TF over GST control) | 1.28 fold enrichment (6-mer frequency, TF over GST control) | 1.3 fold enrichment (6-mer frequency, TF over GST control) | 1.25 fold enrichment (6-mer frequency, TF over GST control) | 1.25 fold enrichment (6-mer frequency, TF over GST control) | 1.22 fold enrichment (6-mer frequency, TF over GST control) | 1.26 fold enrichment (6-mer frequency, TF over GST control) | 1.37 fold enrichment (6-mer frequency, TF over GST control) |
| ACCTGA | 1.14 fold enrichment (6-mer frequency, TF over GST control) | 1.04 fold enrichment (6-mer frequency, TF over GST control) | 1.03 fold enrichment (6-mer frequency, TF over GST control) | 1.14 fold enrichment (6-mer frequency, TF over GST control) | 1.03 fold enrichment (6-mer frequency, TF over GST control) | 1.07 fold enrichment (6-mer frequency, TF over GST control) | 1.07 fold enrichment (6-mer frequency, TF over GST control) | 1.09 fold enrichment (6-mer frequency, TF over GST control) |
| CACATA | 1.17 fold enrichment (6-mer frequency, TF over GST control) | 1.19 fold enrichment (6-mer frequency, TF over GST control) | 1.1 fold enrichment (6-mer frequency, TF over GST control) | 1.11 fold enrichment (6-mer frequency, TF over GST control) | 1.03 fold enrichment (6-mer frequency, TF over GST control) | 1.05 fold enrichment (6-mer frequency, TF over GST control) | 1.09 fold enrichment (6-mer frequency, TF over GST control) | 1.1 fold enrichment (6-mer frequency, TF over GST control) |
